The record followed here is PubChem BioAssay (NCI).

Some test systems named below: DU-145 prostate; K-562 leukemia; MALME-3M melanoma; MDA-MB-231 breast; RXF 393 renal; SF-268 CNS; SF-295 CNS; SF-539 CNS; UACC-257 melanoma; M14 melanoma.
Test in all cases: NCI-60 one-dose screen, 48 h (100 = growth as untreated, 0 = no growth, -100 = all killed)
Holding throughout (settings): 10 µM unless noted

SMILES strings stand for the structures. Compounds without any hit were thinned out: in the full panel of roughly 83,000, 20% have a hit.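 Activity criterion: percent growth below 10, measured after cells in 96-well plates were exposed to a single compound concentration for 48 hours.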 A number with no mark means an inactive call. Active and inactive are the calls of the source.

With `C(=C\c1nccc2c1[nH]c1ccccc12)/c1ccccc1`, the growth in the test on DU-145 prostate is 9.25% (active); with K-562 leukemia, 69.2%; with MALME-3M melanoma it was 29.4%; in the test with MDA-MB-231 breast, 30.7%; in the test on RXF 393 renal, -44.6% (active); with SF-268 CNS it was 41.8%. Further, the growth was -32% (active) in the test with SF-295 CNS, 7.92% (active) in the test with SF-539 CNS, 37.5% in the test on UACC-257 melanoma and 19.8% with M14 melanoma.

Turning to `Nc1n[nH]c2cc(F)c([C@@H]3Nc4ccc5[nH]ncc5c4[C@H]4C5CCC(C5)[C@@H]34)cc12` (stereo not given in full), the growth was -7.54% (active) in the test on DU-145 prostate; 11.5% in the test on K-562 leukemia; 73% in the test on MALME-3M melanoma; 35.8% in the test on MDA-MB-231 breast; 54.2% in the test with RXF 393 renal; 9.83% (active) with SF-268 CNS. Also, the growth was 6.25% (active) with SF-295 CNS, -31% (active) in the test on SF-539 CNS, 53.1% with UACC-257 melanoma and -1.74% (active) in the test on M14 melanoma.

`O=C1c2cc3c(cc2-c2c1c1ccc(F)cc1c(=O)n2C[C@H](O)[C@H](O)[C@H](O)CO)OCO3`: the growth is -1.68% (active) in the test with DU-145 prostate; 5.32% (active) in the test on K-562 leukemia; -48.9% (active) in the test with MALME-3M melanoma; -1.24% (active) in the test on MDA-MB-231 breast; -57.2% (active) in the test on RXF 393 renal; 1.96% (active) in the test with SF-268 CNS. For the same compound, the growth with SF-295 CNS was -23.6% (active); with SF-539 CNS, -41.1% (active); in the test with UACC-257 melanoma, -43.4% (active); in the test on M14 melanoma it was -20.4% (active).

On to `C=CC(=O)Nc1cccc(-c2nc(SC)nc(NCc3ccccc3)c2C#N)c1`, for which the growth with DU-145 prostate was 60.8%; with K-562 leukemia, 60%; in the test on MALME-3M melanoma it was 66.4%; in the test on MDA-MB-231 breast, 62.4%; in the test with RXF 393 renal it was 21.9%; with SF-268 CNS it was 49%. Further, the growth in the test with SF-295 CNS was 67.8%; with SF-539 CNS, 67.7%; in the test with UACC-257 melanoma it was 64.9%; in the test on M14 melanoma it was 71.3%.

On to `CCCCn1c(-c2ccc(C(=O)O/N=C(\N)c3ccc4c(c3)OCO4)cc2)nc(-c2ccccc2)c1-c1ccccc1`, for which the growth is 46.4% in the test with DU-145 prostate; -5.48% (active) with K-562 leukemia; 55.6% in the test with MALME-3M melanoma; 33.1% in the test with MDA-MB-231 breast; 34.7% in the test on RXF 393 renal; 29.4% with SF-268 CNS. The growth in the test on SF-295 CNS is 61.4%; in the test with SF-539 CNS, 58.1%; in the test on UACC-257 melanoma it was 79.9%; with M14 melanoma it was 54.1%.

Consider `O=C(Nc1ccc(Cl)cc1)c1cc2cc(F)ccc2cc1O`, for which the growth in the test on DU-145 prostate is 26.7%; with K-562 leukemia, 11.5%; in the test on MALME-3M melanoma it was -3.12% (active); in the test with MDA-MB-231 breast, -23.4% (active); in the test on RXF 393 renal it was 13.6%; in the test on SF-268 CNS, 23.6%. For the same compound, the growth in the test with SF-295 CNS is 31.2%; in the test on SF-539 CNS it was 17.7%; with UACC-257 melanoma, -23.8% (active); in the test with M14 melanoma, 15.9%.

Take `CN(C)CCN1C(=O)c2cccc3c(N)ccc(c23)C1=O`: the growth is 25.9% in the test with DU-145 prostate; 2.08% (active) with K-562 leukemia; 46.7% in the test with MALME-3M melanoma; 58.3% in the test on MDA-MB-231 breast; 4.79% (active) in the test on RXF 393 renal; 17.5% in the test with SF-268 CNS. Moreover, the growth with SF-295 CNS is 21.4%; with SF-539 CNS, 19.4%; in the test on UACC-257 melanoma, 9.42% (active); in the test on M14 melanoma, 34.4%.

As for `COc1ccc(/C=C/c2nc(-c3n[nH]c(=O)n3-c3ccccc3)c3ccccc3n2)cc1`, the growth is 102% with DU-145 prostate; 95.7% in the test with K-562 leukemia; 94.3% in the test on MALME-3M melanoma; 94.5% in the test with MDA-MB-231 breast; 101% with RXF 393 renal; 97.3% with SF-268 CNS. Further, the growth in the test with SF-295 CNS was 99.6%; in the test with SF-539 CNS it was 101%; in the test with UACC-257 melanoma, 106%; in the test on M14 melanoma it was 94.1%.

For `C#CCOc1ccc2ncnc(Nc3cccc(CNC(=O)C=C)c3)c2c1`, the growth in the test with DU-145 prostate is 108% [8.25 µM]; in the test with K-562 leukemia it was 104% [8.25 µM]; in the test with MALME-3M melanoma, 109% [8.25 µM]; with MDA-MB-231 breast, 101% [8.25 µM]; in the test with RXF 393 renal it was 79.4% [8.25 µM]; in the test with SF-268 CNS it was 86.2% [8.25 µM]. Further, the growth is 102% [8.25 µM] in the test on SF-295 CNS, 99.9% [8.25 µM] in the test on SF-539 CNS, 106% [8.25 µM] in the test with UACC-257 melanoma and 103% [8.25 µM] with M14 melanoma.

Regarding `Nc1ccc(S(=O)(=O)O)c2ccc(N=Nc3ccc(N=Nc4ccc(S(=O)(=O)O)cc4)c4ccccc34)c(O)c12`, the growth in the test on DU-145 prostate is 110%; with K-562 leukemia, 106%; in the test on MALME-3M melanoma, 97.6%; in the test with MDA-MB-231 breast, 94.7%; in the test on RXF 393 renal, 109%; with SF-268 CNS, 101%. Further, the growth in the test on SF-295 CNS is 114%; with SF-539 CNS it was 123%; in the test with UACC-257 melanoma, 109%; in the test on M14 melanoma, 99.8%.

In the case of `CCCCn1c(-c2ccc(C(=O)O/N=C(\N)c3ccc4ccccc4c3)cc2)nc(-c2ccccc2)c1-c1ccccc1`, the growth with DU-145 prostate is 65.3%; with K-562 leukemia, 11.9%; in the test with MALME-3M melanoma, 93.4%; with MDA-MB-231 breast it was 70%; in the test with RXF 393 renal, 58.2%; with SF-268 CNS, 48.9%. The growth in the test on SF-295 CNS was 81%; in the test with SF-539 CNS, 81.3%; in the test on UACC-257 melanoma, 98.3%; in the test with M14 melanoma it was 82.6%.

As to `CC1=C[C@H]2c3c(c(O)c(O)c4oc5cc(O)ccc5c(=O)c34)[C@H](c3cc(O)c(O)c4oc5cc(O)ccc5c(=O)c34)[C@H]2C(C)(C)C1`, the growth in the test with DU-145 prostate is 34.4%; in the test on K-562 leukemia, 6.38% (active); in the test with MALME-3M melanoma, 60.8%; with MDA-MB-231 breast, 50.9%; with RXF 393 renal, 54.5%; in the test on SF-268 CNS, 36%. Moreover, the growth with SF-295 CNS is 21.5%; with SF-539 CNS, 20.4%; in the test on UACC-257 melanoma it was 62.7%; with M14 melanoma, 38.3%.

On to `CCCn1c(=O)[nH]c(N)c([C@H]2c3ccccc3Oc3[nH]c(=O)n(CCC)c(=O)c32)c1=O`, for which the growth in the test on DU-145 prostate is 75.1%; in the test with K-562 leukemia, 52.6%; with MALME-3M melanoma it was 78.4%; in the test on MDA-MB-231 breast, 81.8%; with RXF 393 renal, 98.2%; with SF-268 CNS, 94.4%. Also, the growth with SF-295 CNS is 88.1%; in the test on SF-539 CNS it was 100%; with UACC-257 melanoma it was 76.3%; in the test on M14 melanoma, 83.8%.

Turning to `CC1=C[C@H]2c3c(c(O)c(O)c4oc(-c5ccccc5)cc(=O)c34)[C@H](c3cc(O)c(O)c4oc(-c5ccccc5)cc(=O)c34)[C@H]2C(C)(C)C1`, the growth with DU-145 prostate is 9.89% (active); in the test with K-562 leukemia, 2.82% (active); in the test on MALME-3M melanoma it was -12.8% (active); with MDA-MB-231 breast, 5.31% (active); in the test with RXF 393 renal it was -26.6% (active); with SF-268 CNS, 5.26% (active). For the same compound, the growth in the test on SF-295 CNS was -18.2% (active); in the test with SF-539 CNS, -10.5% (active); in the test on UACC-257 melanoma it was 12.8%; in the test with M14 melanoma it was -28.1% (active).

On to `CCc1nnc(CNc2ccc(Cl)cc2)o1`, for which the growth with DU-145 prostate was 108%; with K-562 leukemia it was 86.3%; in the test with MALME-3M melanoma, 95.6%; with MDA-MB-231 breast, 94.4%; with RXF 393 renal, 113%; in the test on SF-268 CNS it was 96.4%. Moreover, the growth in the test with SF-295 CNS was 102%; in the test with SF-539 CNS it was 97%; in the test with UACC-257 melanoma it was 103%; with M14 melanoma it was 95.1%.

With `C=CC(=O)Nc1cccc(-c2nc(SC)nc(Nc3cccc(OC)c3)c2C#N)c1`, the growth with DU-145 prostate was 54.6%; in the test with K-562 leukemia it was 54.6%; with MALME-3M melanoma it was 77.6%; in the test on MDA-MB-231 breast, 71.4%; in the test on RXF 393 renal, 36.9%; with SF-268 CNS it was 57.1%. Further, the growth in the test on SF-295 CNS is 77.8%; in the test on SF-539 CNS it was 71.3%; with UACC-257 melanoma it was 82.3%; with M14 melanoma it was 60.6%.

Consider `COc1cc(/C=C/c2cc(/C=C/c3ccc(O)c(OC)c3)n(-c3c(Cl)cccc3Cl)c(=O)n2)ccc1O`, for which the growth is 28.7% with DU-145 prostate; 9.21% (active) in the test on K-562 leukemia; 58.8% with MALME-3M melanoma; 29% in the test on MDA-MB-231 breast; -11.8% (active) in the test with RXF 393 renal; 19.9% in the test on SF-268 CNS. Further, the growth is 75.4% in the test with SF-295 CNS, 3.35% (active) in the test on SF-539 CNS, 41.1% in the test on UACC-257 melanoma and 7.71% (active) in the test with M14 melanoma.

For the compound `C=CCSSC1N=CNc2nc[nH]c21` (stereo not given), the growth is 35.8% in the test with DU-145 prostate; 11.9% in the test with K-562 leukemia; 29.9% with MALME-3M melanoma; 39.8% in the test on MDA-MB-231 breast; 42.5% in the test on RXF 393 renal; 27.6% with SF-268 CNS. For the same compound, the growth was 33.2% with SF-295 CNS, 16.4% with SF-539 CNS, 43.6% in the test with UACC-257 melanoma and 8.72% (active) in the test on M14 melanoma.

Regarding `O=C(N(c1ccccc1)c1ccccc1)n1ccc2nc(Cl)nc(Cl)c21`, the growth with DU-145 prostate is 33.8%; in the test on K-562 leukemia, 42.8%; with MALME-3M melanoma, 58.6%; in the test with MDA-MB-231 breast it was 71.4%; in the test on RXF 393 renal, 32.7%; with SF-268 CNS it was 66.3%. The growth in the test on SF-295 CNS is 74.1%; with SF-539 CNS it was 68%; in the test on UACC-257 melanoma it was 70.2%; in the test with M14 melanoma it was 69.9%.

As for `FC(F)(F)c1nc2c(NCc3ccc(-c4ccccc4)cc3)cccc2[nH]1`, the growth in the test on DU-145 prostate is 81.2%; in the test on K-562 leukemia, 6.87% (active); in the test with MALME-3M melanoma, 71.4%; with MDA-MB-231 breast it was 57.7%; in the test on RXF 393 renal it was 85.7%; with SF-268 CNS it was 76.5%. Besides, the growth in the test on SF-295 CNS is 88.9%; in the test with SF-539 CNS, 81.3%; in the test with UACC-257 melanoma, 87.7%; in the test on M14 melanoma, 90.1%.

Take `COc1ccc(-n2nc(C)c3c(Oc4ccc(NC(=O)Nc5c(Cl)cccc5Cl)cc4)ncnc32)cc1`: the growth with DU-145 prostate is 105%; in the test with K-562 leukemia it was 104%; in the test on MALME-3M melanoma, 99.4%; with MDA-MB-231 breast, 101%; in the test on RXF 393 renal, 107%; in the test on SF-268 CNS, 93.6%. Further, the growth in the test on SF-295 CNS is 100%; with SF-539 CNS it was 96.7%; in the test on UACC-257 melanoma, 102%; in the test with M14 melanoma, 110%.
